Screening results from PubChem BioAssay.
hNpr1 antagonist – antagonists of human natriuretic peptide receptor Npr1; P16066; HEK293 hNpr1 GloSensor cGMP, ANP-stimulated luminescence; Potency, µM (series often up to 46.3 µM), inactives show at the highest dose activity change, negative = inhibition, usual class: inhibitors; hit rate 1.6% among 76,000; AID 1347048; calls by dose curve; note: % is set by controls: 0 for no effect and ±100 for the full control effect; nearly all actives have a fitted effect of over 60% in size
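Compound pre-incubated 30 min at room temperature on GloSensor-loaded HEK293 cells stably carrying hNpr1 and the pGS-40F cGMP biosensor. Stimulation uses hNppA at 0.1 nM final; luminescence is taken at baseline and 20 min post-agonist.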
GPT2 inhibitor – GPT2 alanine aminotransferase inhibition | Recombinant GPT2, coupled pyruvate oxidase/HRP Amplex Red fluorescence | Potency, µM (series often up to 57.7 µM), without a hit: top-dose activity change, negative = inhibition, usual class: inhibitors | hit rate 0.25% among 100,000 | AID 1671188; note: % is set by controls: 0 for no effect and ±100 for the full control effect; nearly all actives have a fitted effect of over 60% in size
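Fluorescence read-out: pyruvate from GPT2 turnover coupled to pyruvate oxidase, HRP and Amplex Red (0.2mM ThPP, 0.2U/mL PO and HRP, 50uM Amplex final). Substrates 250uM a-KG, 2mM L-alanine; enzyme 10ng/uL; 30 min RT.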
NIH3T3 tox – cytotoxic compounds in NIH 3T3 cells; hit rate 4.3% among 94,000; AID 1345082; NIH 3T3 viability, CellTiter-Glo ATP luminescence, 48-72 h; Potency, µM (highest dose often 96.7 µM), for the others: at the top dose activity change, negative = cytotoxicity, usual class: inhibitors; note: % is set by controls: 0 for no effect and ±100 for the full control effect; nearly all actives have a fitted effect of over 55% in size
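Mouse fibroblast NIH 3T3 cells, 400 per well, received compound via pintool and were incubated for 48 or 72 hr prior to CellTiter-Glo ATP luminescence measurement.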
HEK293 tox – cytotoxic compounds in HEK 293 cells; HEK 293 viability, ATP luminescence (CellTiter-Glo), 48-72 h; Potency, µM (titrated, usually from 115 µM), without a hit: top-dose activity change, negative = cytotoxicity, most hits filed as inhibitors; hit rate 6.6% among 94,000; AID 1345083; note: % is set by controls: 0 for no effect and ±100 for the full control effect; nearly all actives have a fitted effect of over 60% in size
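ATP-coupled CellTiter-Glo luminescence served as viability read-out, recorded 10 min after reagent addition at room temperature. HEK 293 cells, 250 cells/well, had been incubated with pintool-transferred compound for 48 or 72 hr at 37 degree Celsius.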
Luciferase inh – blocks purified firefly luciferase enzyme activity | P08659 | purified P. pyralis luciferase, luminescence, biochemical | Potency, µM (highest dose often 115 µM), actives largely listed as inhibitors | hit rate 2.5% among 76,000 | AID 1347043; note: % is set by controls: 0 for no effect and ±100 for the full control effect; nearly all actives have a fitted effect of over 65% in size
Target sequence (P08659 whole entry, looked up): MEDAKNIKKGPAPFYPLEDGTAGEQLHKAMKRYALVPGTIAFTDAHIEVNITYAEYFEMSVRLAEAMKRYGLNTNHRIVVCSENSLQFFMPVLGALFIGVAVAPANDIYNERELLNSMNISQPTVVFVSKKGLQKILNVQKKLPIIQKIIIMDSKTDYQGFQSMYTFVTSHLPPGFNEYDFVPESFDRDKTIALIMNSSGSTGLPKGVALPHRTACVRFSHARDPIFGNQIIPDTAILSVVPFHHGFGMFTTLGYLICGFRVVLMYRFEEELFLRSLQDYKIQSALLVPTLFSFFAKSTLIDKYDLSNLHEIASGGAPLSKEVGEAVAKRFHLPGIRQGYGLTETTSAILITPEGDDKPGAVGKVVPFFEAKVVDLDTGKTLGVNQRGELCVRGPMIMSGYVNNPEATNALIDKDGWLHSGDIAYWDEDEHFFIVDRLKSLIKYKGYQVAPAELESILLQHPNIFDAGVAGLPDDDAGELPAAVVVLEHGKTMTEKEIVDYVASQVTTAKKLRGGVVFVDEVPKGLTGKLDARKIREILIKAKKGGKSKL
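Luminescence read by CCD imager after adding enzyme (10nM final) to wells holding compound, titrated in qHTS. Substrates 10uM each D-luciferin and ATP; buffer 50mM Tris acetate pH 7.5, 10mM Mg acetate, Tween-20, BSA.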
NPR1 antag cnf – confirmation of human Npr1 natriuretic peptide receptor antagonists. shares compounds with hNpr1 antagonist. HEK293 hNpr1 cGMP GloSensor luminescence, ANP-stimulated. Potency, µM (series often up to 57.6 µM), for inactives: at the top dose activity change, negative = inhibition, most hits filed as inhibitors. hit rate 76% among 1,400. AID 1347044; calls by dose curve; note: nearly all actives have a fitted effect of over 70% in size
NPR2 antag – hNpr2 antagonism, selectivity versus Npr1; shares compounds with hNpr1 antagonist; HEK293 hNpr2 GloSensor cGMP luminescence, CNP-stimulated; Potency, µM (doses to about 57.6 µM), without a hit: at the top dose activity change, negative = inhibition, usual class: inhibitors; hit rate 67% among 1,400; AID 1347046; calls by dose curve; note: nearly all actives have a fitted effect of over 70% in size
FLuc counter – inhibits firefly luciferase, false Npr1 antagonist flag; hit rate 0.7% among 1,400; shares compounds with hNpr1 antagonist; purified FLuc enzyme, luminescence, Km substrate; Potency, µM (doses to about 57.6 µM), for the others: top-dose activity change, negative = inhibition, usual class: inhibitors; note: 0% is about no effect
GloSensor ctrl – control cell line activity, Npr1 antagonist counter-screen; shares compounds with hNpr1 antagonist; HEK293 GloSensor cGMP, SNP-stimulated, luminescence; Potency, µM (titrated, usually from 57.6 µM), for inactives: at the top dose activity change, negative = inhibition, usual class: inhibitors; hit rate 69% among 1,400; AID 1347051; calls by dose curve; note: % is set by controls: 0 for no effect and ±100 for the full control effect; nearly all actives have a fitted effect of over 70% in size
An asterisk follows results filed as active; i = inactive; ? = inconclusive; nt = no result shown; ! = not active in a repeat; [ ] = remark or other dose. In the library only some 10% were active in any assay of this set; here they are far more common. Unless noted, calls come from the whole dose curve; as a rule, active = well fitted curve in the direction sought with a large enough effect; inconclusive = small, poorly fitted or top-dose-only effect, or another doubt; inactive = no such curve, though single readings can be large; an effect the other way counts as inactive or inconclusive. Potency is the fitted concentration of half-maximal effect.

SMILES | hNpr1 antagonist | GPT2 inhibitor | NIH3T3 tox | HEK293 tox | Luciferase inh | NPR1 antag cnf | NPR2 antag | FLuc counter | GloSensor ctrl
Fc1ccc(-c2cnc([C@@H]3COCCN3Cc3c[nH]c4ccccc34)[nH]2)c(F)c1 | 25.1µM* | -24.0%[88.5 µM] | ? | 79.4µM* | i | 35.3µM* | 44.4µM* | -6.3%[86.2 µM] | 39.6µM*
O=C(CCCc1ccccc1)N1CCC2(CC1)CC(Cc1nc(-c3cccnc3)no1)CCO2 (stereo unspecified) | 15.8µM* | -5.8% | ? | 35.5µM* | i | 21.7µM* | 19.3µM* | 2.1% | 19.3µM*
O=C(Nc1cccc(Cl)c1)c1nc2sccn2c1-c1ccncc1 | nt | -11.3% | ? | ? | nt | nt | nt | nt | nt
COc1cccc(CC(=O)N2CCCN(c3cc(-c4ccc(Br)cc4)[nH]n3)CC2)c1 | 11.2µM* | ? | 35.5µM* | 44.7µM* | i | 24.3µM* | 24.3µM* | -1.4% | 21.7µM*
CCOC(=O)[C@@H]1CN(C(=O)CC(C)C)[C@H]2c3cccc(C)c3O[C@@H]12 | nt | nt | ? | -4.2% | nt | nt | nt | nt | nt
COC(=O)N1CCCC1C(=O)N1CCC(c2nc3ccncc3[nH]2)CC1 (stereo unspecified) | nt | 1.8%[88.5 µM] | -7.9%[138 µM] | -3.5%[172 µM] | nt | nt | nt | nt | nt
COc1cccc(-c2ccc(CN3CCCC(c4nc5ccc(C)cc5c(=O)[nH]4)C3)cc2)c1 (stereo unspecified) | 11.2µM* | i | 28.2µM*! | 25.1µM* | i | 17.2µM* | 21.7µM* | -3.4% | 17.2µM*
CC(C)c1ccc(N2C(=O)[C@@H]3C[C@@H](NC(=O)C4CCN(c5nccc(C(F)(F)F)n5)CC4)CCN3C2=O)cc1 | ? | i | ? | ? | i | ? | ? | 2.2% | ?
Cc1ccc(C(=O)N[C@H]2CO[C@H]3[C@@H]2OC[C@@H]3Nc2nccc(-c3ccc(-c4ccccc4)cc3)n2)cc1 | ? | -26.8% | -26.9% | 12.6µM* | i | ? | -24.5% | -13.6% | -26.9%
CNC(=O)c1cc(-c2ccc(Cl)nc2)nc2c1cnn2C | nt | 3.5%[88.5 µM] | ? | ? | nt | nt | nt | nt | nt
CCNC(=O)N1CCC(Cc2ccc(C(N)=O)cc2)CC1 | 17.0% | -22.1% | 3.2% | i | i | nt | nt | nt | nt
CC(=O)Nc1ccc(S(=O)(=O)N[C@H]2CO[C@H]3[C@@H]2OC[C@@H]3Nc2nccc(-c3cccc(F)c3)n2)cc1 | 11.2µM* | -6.9% | ? | 15.8µM* | i | 13.7µM* | 17.2µM* | 0.8% | 12.2µM*
CC(C)c1ccc(CC(=O)N2CCCc3ncc(C(=O)Nc4cccnc4)cc32)cc1 | 1.41µM* | i | 2.82µM* | 8.91µM* | i | 3.53µM* | 6.27µM* | -9.7%[86.2 µM] | 4.98µM*
Cc1nc(CN(C)C(=O)c2cc(Cn3c(C)nc4ccccc43)on2)cs1 | 10µM* | -5.9% | ? | ? | i | 19.3µM* | 17.2µM* | 1.2% | 13.7µM*
O=C(Nc1ccc(F)cc1)C1CCN(c2ccnc3ccnn23)CC1 | nt | 3.1%[88.5 µM] | ? | ? | nt | nt | nt | nt | nt
